± gives the uncertainty stated by the source.
What follows are molecules tested on FLX1 (assay: cell viability z-score within plate (CellTiter-Glo), mean of 3 biological replicates; higher = higher viability relative to plate (less growth inhibition)). Details: 2 µM; time (hr): 120.
Description: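 FLX1 fibrolamellar carcinoma cells (DNAJB1-PRKACA fusion), 600 cells/well in 384-well plates, treated with a Selleck kinase inhibitor library (L1200) at 2 uM for 5 days (120 hr); viability by CellTiter-Glo. A z-score was computed within each plate and averaged over three biological replicates.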
For `Oc1ccc(Nc2nc(-c3ccc(Cl)cc3)cs2)cc1`, the “cell viability z-score within plate” value was 0.219 ± 0.2.
In the case of `CNc1nc(Nc2cnn([C@H]3CCN(C4COC4)C[C@@H]3F)c2Cl)ncc1C(F)(F)F`, the “cell viability z-score within plate” value is reported as -0.856 ± 0.51.
For `O=C(NC[C@H](O)CO)c1ccncc1Nc1ccc(I)cc1F`, the “cell viability z-score within plate” value was -0.968 ± 0.82.
`CNC(=O)c1cc(Oc2ccc(NC(=O)Nc3cc(C(C)(C)C)nn3-c3ccc4ncccc4c3)c(F)c2)ccn1` [Rebastinib (DCC-2036)] was tested, and the “cell viability z-score within plate” value was 0.382 ± 0.34.
In the case of `Cc1[nH]c(/C=C2\C(=O)Nc3ccc(S(=O)(=O)Cc4c(Cl)cccc4Cl)cc32)c(C)c1C(=O)N1CCC[C@@H]1CN1CCCC1`, the “cell viability z-score within plate” value is reported as 0.00363 ± 0.67.
With `COc1ccc(-c2nc(N3CCOCC3)c3sc(CN(C)c4ncc(C(=O)NO)cn4)cc3n2)cn1` the “cell viability z-score within plate” value was -0.258 ± 0.92.
In the case of `CC[C@@H]1C(=O)N(C)c2cnc(Nc3ccc(C(=O)N[C@H]4CC[C@H](N5CCN(CC6CC6)CC5)CC4)cc3OC)nc2N1C(C)C` [Volasertib (BI 6727)], the “cell viability z-score within plate” value is reported as -0.186 ± 0.53.
For `CN1CCN(c2nc(C3=C(c4c[nH]c5ccccc45)C(=O)NC3=O)c3ccccc3n2)CC1` [Sotrastaurin], the “cell viability z-score within plate” value was 0.764 ± 0.47.
For `O=c1ncn2nc(Sc3ccc(F)cc3F)ccc2c1-c1c(Cl)cccc1Cl`, the “cell viability z-score within plate” value was -3.62 ± 2.1.
For `NC(=O)Nc1cc(-c2cccc(F)c2)sc1C(=O)N[C@H]1CCCNC1`, the “cell viability z-score within plate” value was 0.408 ± 0.47.
For `Cc1cc(Nc2nc(N[C@@H](C)c3ccc(F)cc3)c(C#N)cc2F)n[nH]1`, the “cell viability z-score within plate” value was 0.513 ± 0.61.
With `O=C1NCCc2[nH]c(-c3ccncc3)cc21` the “cell viability z-score within plate” value was 0.309 ± 0.59.
With `Cc1csc(-c2nnc(Nc3ccc(Oc4ncccc4-c4ccnc(N)n4)cc3)c3ccccc23)c1` the “cell viability z-score within plate” value was -0.507 ± 1.2.
In the case of `O=S(=O)(NCCNC/C=C/c1ccc(Br)cc1)c1cccc2cnccc12`, the “cell viability z-score within plate” value is reported as -2.86 ± 1.5.
For `C[S+]([O-])c1ccc(-c2nc(-c3ccc(F)cc3)c(-c3ccncc3)[nH]2)cc1` (stereo not given), the “cell viability z-score within plate” value was -1.58 ± 1.1.
In the case of `CCc1cccc(CC)c1NC(=O)N1Cc2[nH]nc(NC(=O)c3ccc(N4CCN(C)CC4)cc3)c2C1`, the “cell viability z-score within plate” value is reported as -0.62 ± 0.28.
In the case of `Cc1cc(Nc2cc(N3CCN(C)CC3)nc(Sc3ccc(NC(=O)C4CC4)cc3)n2)n[nH]1` [Tozasertib (VX-680, MK-0457)], the “cell viability z-score within plate” value is reported as 0.324 ± 0.42.
In the case of `Cc1ccc(F)c(NC(=O)Nc2ccc(-c3cccc4[nH]nc(N)c34)cc2)c1` [Linifanib (ABT-869)], the “cell viability z-score within plate” value is reported as 0.077 ± 0.57.
With `Cc1ccc(S(=O)(=O)/C=C/C#N)cc1` the “cell viability z-score within plate” value was 0.177 ± 0.63.
For `CC(=O)Nc1cccc(-n2c(=O)n(C3CC3)c(=O)c3c(Nc4ccc(I)cc4F)n(C)c(=O)c(C)c32)c1`, the “cell viability z-score within plate” value was 0.929 ± 0.43.
In the case of `CCn1c2ccccc2c2cc(Nc3ccnc(NCCCN4CCOCC4)n3)ccc21`, the “cell viability z-score within plate” value is reported as 1.38 ± 0.26.
With `Cc1nc(N)sc1-c1ccnc(Nc2ccc(N3CCOCC3)cc2)n1` the “cell viability z-score within plate” value was 0.352 ± 0.28.
`CCS(=O)(=O)c1cccc(-c2cc(C(=O)NC3CCN(C)CC3)c(C)c3[nH]c4ncc(C)cc4c23)c1` was tested, and the “cell viability z-score within plate” value was 0.278 ± 0.45.
With `Cc1cc(NC(=O)c2cccc(NC(=O)/C=C/CN(C)C)c2)ccc1Nc1nccc(-c2cccnc2)n1` the “cell viability z-score within plate” value was 0.657 ± 0.22.
`CS(=O)(=O)CCNCc1ccc(-c2ccc3ncnc(Nc4ccc(OCc5cccc(F)c5)c(Cl)c4)c3c2)o1` was tested, and the “cell viability z-score within plate” value was 0.842 ± 0.23.
With `Cn1cnc(N)c2ncnc1-2` [3-Methyladenine (3-MA)] the “cell viability z-score within plate” value was 0.219 ± 0.67.
`CN(C)CCOc1ccc(-c2nc(-c3ccncc3)c(-c3ccc4c(c3)CC/C4=N\O)[nH]2)cc1` was tested, and the “cell viability z-score within plate” value was 0.259 ± 0.2.
In the case of `CN(C)Cc1cccc(N/C(=C2\C(=O)Nc3cc(C(N)=O)ccc32)c2ccccc2)c1`, the “cell viability z-score within plate” value is reported as -0.208 ± 0.31.
`O=C(Nc1cc(C(F)(F)F)cc(C(F)(F)F)c1)c1cc(Cl)ccc1O` was tested, and the “cell viability z-score within plate” value was -0.692 ± 0.5.
In the case of `CS(=O)(=O)CCNCc1ccc(-c2ccc3ncnc(Nc4ccc(OCc5cccc(F)c5)c(Cl)c4)c3c2)o1` [Lapatinib], the “cell viability z-score within plate” value is reported as 0.823 ± 0.37.
For `Cn1cc(-c2ccc3ncc(Cc4ccc5ncccc5c4)n3n2)cn1`, the “cell viability z-score within plate” value was 0.137 ± 0.93.
`CNC(=O)c1ccccc1Sc1ccc2c(/C=C/c3ccccn3)n[nH]c2c1` [Axitinib] was tested, and the “cell viability z-score within plate” value was 0.834 ± 0.44.
In the case of `N#Cc1c(Oc2ccc(F)c(NC(=O)Cc3cccc(C(F)(F)F)c3)c2)ccc2nc(NC(=O)C3CC3)sc12`, the “cell viability z-score within plate” value is reported as 0.529 ± 0.94.
`Cc1c(NC(=O)OC[C@@H]2COCCN2)cn2ncnc(Nc3ccc4c(cnn4Cc4cccc(F)c4)c3)c12` was tested, and the “cell viability z-score within plate” value was -2.76 ± 1.1.
In the case of `CC1(COc2ccc3c(c2)ncn3-c2ccc3cccc(N4CCC(N)CC4)c3n2)COC1`, the “cell viability z-score within plate” value is reported as 0.0444 ± 0.77.
For `CC[C@H](Nc1ncnc2[nH]cnc12)c1nc2cccc(F)c2c(=O)n1-c1ccccc1` [Idelalisib (CAL-101, GS-1101)], the “cell viability z-score within plate” value was 0.166 ± 0.22.
For `C#Cc1cccc(Nc2ncnc3cc4c(cc23)OCCOCCOCCO4)c1` [Icotinib], the “cell viability z-score within plate” value was 0.676 ± 0.52.
In the case of `C=CC(=O)Nc1cccc(Oc2nc(Nc3ccc(N4CCN(C)CC4)cc3OC)ncc2Cl)c1`, the “cell viability z-score within plate” value is reported as 0.221 ± 0.37.
With `CCOc1ccn(-c2ccc(F)cc2)c(=O)c1C(=O)Nc1ccc(Oc2ccnc(N)c2Cl)c(F)c1` the “cell viability z-score within plate” value was -0.36 ± 1.2.
`N#Cc1c(NC(=O)c2cccc3ccccc23)sc2c1CCCC2` [JNK Inhibitor IX] was tested, and the “cell viability z-score within plate” value was 0.195 ± 0.75.

Reference: the supplement of paper PMC9925115
